Reference: the supplement of paper PMC3334620
The full ranking holds about 33,000 sequences; the median of “E-score (-0.5 to 0.5)” is about -0.032, and the highest 2% start at about 0.36. This is one part of a sample in which the highest values are shown more often than they occur.

target: T1, Sko1 (UniProt Q02100); experiment: PBM E-score (8-mer binding enrichment) (E-score (-0.5 to 0.5)); higher = stronger / more preferred TF binding; conditions: protein concentration: 200 nM; construct: GST-full length
T1 sequence: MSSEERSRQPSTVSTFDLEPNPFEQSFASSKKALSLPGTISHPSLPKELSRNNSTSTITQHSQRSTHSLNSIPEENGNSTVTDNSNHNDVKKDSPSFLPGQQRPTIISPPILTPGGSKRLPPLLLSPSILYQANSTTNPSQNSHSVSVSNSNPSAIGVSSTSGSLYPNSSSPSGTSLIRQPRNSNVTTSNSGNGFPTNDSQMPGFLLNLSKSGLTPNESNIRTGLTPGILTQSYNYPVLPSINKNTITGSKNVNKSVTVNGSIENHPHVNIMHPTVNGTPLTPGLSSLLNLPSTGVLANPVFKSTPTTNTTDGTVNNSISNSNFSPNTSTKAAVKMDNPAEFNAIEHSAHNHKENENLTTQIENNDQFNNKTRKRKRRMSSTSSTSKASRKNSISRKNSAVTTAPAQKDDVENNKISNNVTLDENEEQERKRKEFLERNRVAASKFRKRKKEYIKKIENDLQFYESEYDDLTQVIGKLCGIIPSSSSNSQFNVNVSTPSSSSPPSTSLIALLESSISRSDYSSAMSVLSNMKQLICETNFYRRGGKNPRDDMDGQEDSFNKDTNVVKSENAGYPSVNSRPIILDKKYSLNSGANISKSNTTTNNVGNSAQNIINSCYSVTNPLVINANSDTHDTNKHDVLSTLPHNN
Description: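 Universal 'all 10-mer' protein binding microarrays (Agilent AMADID 015681) probed with GST-tagged S. cerevisiae TFs (full-length or DBD) made by in vitro transcription/translation (PURExpress), about 100-200 nM. Bound TF was detected with fluorescent anti-GST. Each ungapped 8-mer (which stands for itself and its reverse complement) is scored by the PBM enrichment score (E-score), a modified Wilcoxon-Mann-Whitney statistic from -0.5 to +0.5, computed with the Universal PBM Analysis Suite. Scale: above 0.35 generally sequence-specific binding.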

Sequence | PBM E-score
ACCTACGT | 0.444
ACTACGGG | -0.221
TAAGCAGA | -0.00339
GGGGCGAC | -0.228
CTAATATA | 0.302
CCTCATCC | -0.292
AGAAACAT | 0.152
CGTAGTAC | 0.372
CGTCAATA | 0.359
AACAGGTT | -0.0299
GTTCGCGA | 0.133
GGTACGCA | 0.268
AAGTAACG | 0.0665
GCACTTAA | 0.109
ACGCACAA | 0.262
GGATGAAA | 0.033
ATTACATC | 0.403
GCAAGTCA | 0.00337
GCGTGATA | 0.145
GCTAAGCC | -0.23
ATGGCGTA | 0.449
AAGACGAC | 0.0714
ATGTTCTA | 0.0474
AATACGGC | 0.0384
CCACCTGA | -0.0745

Sequence | PBM E-score
AGTAAACA | 0.0928
GTTTTCTA | 0.201
CTTACGGA | 0.0115
GCCTACAA | -0.169
CTGACATA | 0.266
GCGACGAC | -0.08
CTCGCGTA | 0.212
ACTGACGA | 0.364
AATACCGG | 0.00982
GTGAAGGA | -0.0285
CTGAAAGA | -0.0455
GGTAATGA | 0.115
CCCGTCAG | -0.214
GGTGACGA | 0.422
GAAGGTAA | 0.0069
ATTTTACC | 0.252
CCGACGAA | 0.144
AATGTCGG | 0.0603
AAGACGAG | -0.189
ACTCTCAA | -0.00162
CACGTATA | 0.431
CAGGCAGC | -0.349
ATTTACGC | 0.281
CCCGTAGG | -0.194
AGTCATAA | 0.0121

Sequence | PBM E-score
GTCCAGTA | -0.0738
AAATGGTG | 0.0316
ACGTCAAT | 0.46
ATACGTAA | 0.491
CGATGACA | 0.283
CTCACTAA | 0.118
GGTCAGGA | -0.245
CCCACGTA | 0.39
AGTACGAC | 0.157
CACTTGAC | 0.186
ATCAAGTA | 0.0281
TCGTACAA | 0.206
ACGCGTAG | 0.259
CATATGAG | -0.0409
GACACGGA | -0.224
CACGCTTA | 0.116
ACAATACT | 0.151
AGGCACTA | -0.0926
ATTACGTC | 0.492
AGTATACA | 0.0979
GTCTGCAC | -0.118
CCTATACC | -0.227
AGTAACAG | -0.0766
CCCACGCA | 0.109
AACGTCAC | 0.471

Sequence | PBM E-score
ATGAGTCC | 0.0501
ACCGCTTA | -0.00218
GCATGCCA | -0.187
AGGTTTAT | 0.0336
AGCGCGAA | 0.13
ACGTCTCG | 0.24
ACGTTAAG | 0.325
CTGACGAC | 0.342
ACGTGTGC | 0.388
CGTGACGC | 0.422
CACTGACC | -0.26
AGCTCAAA | 0.0839
TAGTTCAA | 0.0959
GATCGTAA | 0.281
CACGATCG | 0.0307
AATGACAG | 0.0139
CAACGTAA | 0.447
AAATGACA | 0.272
GCACCCGC | -0.0958
GTACGTCA | 0.491
CTGCGTAC | 0.149
GGACGTCC | -0.151
GCATCGCA | -0.35
GACGTTAA | 0.368
AGACTACG | 0.136

Sequence | PBM E-score
GCGGTCTA | 0.0211
CAGGCTCC | -0.335
ATCCACTA | -0.0731
ATCATCAC | 0.334
CCTGTTCG | -0.0292
ATCCATGG | -0.237
GCTCTAAA | 0.0432
CACGTGAG | 0.344
CATGACGG | 0.326
ACCCACGT | 0.374
ATACGCAG | 0.296
ATATGCGC | 0.0277
GGTAACGA | 0.0123
ATACGCGA | 0.281
AATCACGT | 0.429
AGAGCTGG | -0.228
CCGTAAAG | 0.0256
GTCTCAAA | -0.0308
CTTGAATC | -0.0656
CCGCAATC | -0.102
ACGCACAT | 0.387
ATAAGGAG | -0.159
GTCATCAC | 0.368
CACGTGAA | 0.319
CAAAGGGC | -0.252

Sequence | PBM E-score
TAACGCCA | 0.144
CTGACGGA | 0.0532
ACGTATGC | 0.458
AATGACCG | 0.0453
CGCGACTA | -0.0528
AGGACGTC | 0.363
AATACGCC | 0.198
AAGGTTAA | 0.06
AGGTAGGG | -0.137
CAATATTA | 0.264
AACGTCCT | 0.0619
CGTACGTA | 0.474
ACGTTTTG | 0.393
AGGCACGA | 0.0425
CGAGCCTC | -0.324
AAGTGACT | -0.0253
ATGCAAAC | 0.108
ATACGACG | 0.234
CCGTCGTC | -0.0549
CATTTGCG | 0.179
CGGCATGA | 0.11
AACGTAAT | 0.48
CCGTATGC | -0.0726
ATGACCCG | -0.254
ACGTCCAT | 0.39

Sequence | PBM E-score
AGGTCCAT | 0.0213
CGACGTTA | 0.337
ACTAATGG | 0.00996
CGTAAGAC | 0.4
ACGTATTC | 0.471
CTACATAA | 0.194
TCCGTAAA | -0.0256
AAGTGTCT | -0.135
ACACGGGG | -0.242
CCAGCGTC | -0.229
CGACGAAG | 0.00357
AATTGGGT | 0.12
ACTACGGA | -0.036
AATGATGT | 0.427
TACGTACA | 0.477
ATGTCGTC | 0.365
CCGACGGA | -0.237
AGCCCAGG | -0.331
GAGCGTAA | 0.218
CCGTCAGG | -0.0861
ACGTGTAA | 0.386
AGGTCAAT | 0.0656
AGTGACGC | 0.416
